In PubChem BioAssay AID1626 (SRMLSC, 2009):
Screen size: about 220,000 compounds; about 2,000 (0.91%) were called active. Inconclusive results (about 2%) are left out. A selection follows. Potency and affinity values are given separately. Unmarked numbers belong to inactive results. No stated cut-off is given here; in the data, inconclusive means inhibition above about 80% without an active follow-up result; inactive means below that; test concentration not stated here.

Test: M. tuberculosis H37Rv growth inhibitors, H37Rv strain (AID 1626);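 further: bacteria incubated seven days before Alamar blue readout; 0% = bacteria only wells and 100% = bacteria with antibiotic wells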
Conditions: stronger effect = higher value, concentration not given here
Molecule `CCN1CCN(C(=O)C(=O)c2c(C)[nH]c3ccccc23)CC1` has an inhibition of 0.56%. With `O=C(CSc1nnc(CCCN2C(=O)c3cccc4cccc(c34)C2=O)n1-c1ccccc1)N1CCN(CCO)CC1` the inhibition was -10.9%. For `O=C1Nc2cc(Cl)cnc2N2CCCC12` (stereo not drawn), the inhibition was 2.46%. `CCN(CC)CCCNC(=O)Cn1nc([N+](=O)[O-])c(Cl)c1C` showed an inhibition of -1.51%. `O=C(NCc1ccccc1)c1ccc(CNc2c(N3CCCC3)c(=O)c2=O)cc1` gave an inhibition of 3.31%. Molecule `Cc1ccc(CNC(=O)c2ccc(CNc3c(N4CCCC4)c(=O)c3=O)cc2)cc1` has an inhibition of 8.62%. For `CCOC(=O)C1CCCN(C(=O)c2ccc(CNc3c(N4CCC(C)CC4)c(=O)c3=O)cc2)C1` (stereo not drawn), the inhibition was 0.97%. In the case of `Cc1cccc(N2CCN(C(=O)c3ccc(CNc4c(N5CCC(C)CC5)c(=O)c4=O)cc3)CC2)c1C`, the inhibition is reported as 73.1%. Molecule `CC1CCN(c2c(NCc3ccc(C(=O)N4c5ccccc5CC4C)cc3)c(=O)c2=O)CC1` (stereo not drawn) has an inhibition of 7.17%. With `CC1CCN(C(=O)c2ccc(CNc3c(N4CCCC4)c(=O)c3=O)cc2)CC1` the inhibition was 78.3%. Work on `O=[N+]([O-])c1ccc(N2CCC(O)CC2)nc1` yielded an inhibition of -4.33%. For `O=c1oc2ccccc2c(NCCO)c1[N+](=O)[O-]`, the inhibition was 0.19%. Work on `Cc1cc(C)cc(NC(=O)C2CCCC2)c1` yielded an inhibition of -9.17%. Work on `CCOC(=O)C1CCN(c2nc(-c3ccccc3)nc3c2oc2ccccc23)CC1` yielded an inhibition of 25.5%. For `NC(=O)C1CCN(c2nc(-c3ccccc3)nc3c2oc2ccccc23)CC1`, the inhibition was 0.65%. For `O=C(O)C1CCN(c2nc(-c3ccccc3)nc3c2oc2ccccc23)CC1`, the inhibition was 2.63%. With `OCCN(CCO)c1nc(-c2ccccc2)nc2c1oc1ccccc12` the inhibition was 0.94%. `COc1ccc(NC(=S)NCc2ccc(S(N)(=O)=O)cc2)c(OC)c1` gave an inhibition of 6.58%. `O=C(NC1CCCC1)C(c1ccc(N2CCOCC2)cc1)N(Cc1ccccc1)C(=O)c1ccco1` (stereo not drawn) showed an inhibition of -11.4%. `O=c1c(C(c2ccccc2)c2c(O)nc3n(c2=O)CCCS3)c(O)nc2n1CCCS2` gave an inhibition of 7.37%. `Cc1cc(C)c(S(=O)(=O)N2CCC(C(=O)NCc3ccc(Cl)cc3Cl)CC2)c(C)c1` showed an inhibition of 4.79%. For `O=S(=O)(c1ccccc1Br)N1CCC(O)(c2cccnc2)CC1`, the inhibition was -4.98%. In the case of `CCOc1ccccc1NC(=O)C1CCCN(S(=O)(=O)c2ccc(OC)c(C)c2)C1` (stereo not drawn), the inhibition is reported as -3.35%. In the case of `NC(=O)c1oc2ccccc2c1NC(=O)c1nc2ccccc2s1`, the inhibition is reported as -3.12%. With `O=C(Nc1ccccc1)Nc1nnc(-c2ccccc2)o1` the inhibition was 6.54%. In the case of `O=C(Nc1nnc(-c2ccccc2)o1)Nc1ccc(F)cc1F`, the inhibition is reported as 7.77%. With `O=C(Nc1ccc(F)cc1)Nc1nnc(-c2ccccc2)o1` the inhibition was -7.42%. `O=C(Nc1nnc(-c2cccnc2)o1)c1ccccc1Cl` showed an inhibition of 4.74%. With `O=C(Nc1ccccc1)c1nc2ccccc2s1` the inhibition was 27.8%. For `COc1ccc(CNC(=O)c2cnccn2)cc1`, the inhibition was -0.78%. Molecule `COc1ccc(CCNC(=O)C2CCC(CNc3c(N4CCCC4)c(=O)c3=O)CC2)cc1OC` (stereo not drawn) has an inhibition of -2.59%. In the case of `COC(=O)[C@@H]1CCCN1Cc1c(C(=O)N2CCOCC2)nc2c(C)cccn12`, the inhibition is reported as -6.22%. In the case of `O=C(COc1ncnc2sccc12)N1CCN(C(=O)c2ccco2)CC1`, the inhibition is reported as -7.61%. With `O=c1c2ccccc2c(C=NCCCN2CCOCC2)c(O)n1Cc1ccc2c(c1)OCO2` the inhibition was 4.72%. `CC1(C)CC(N=Cc2c(O)n(Cc3ccc4c(c3)OCO4)c(=O)c3ccccc23)CC(C)(C)N1` showed an inhibition of 15%. In the case of `O=C(c1ccccc1-n1cccc1)N1N=C(C(F)F)CC1(O)C(F)F` (stereo not drawn), the inhibition is reported as -5.84%. Work on `Cc1ccc2occ(/C=N/NC(N)=S)c(=O)c2c1` yielded an inhibition of -2.35%. Work on `COc1cc(OC)cc(C(=O)/C=C2\Sc3ccccc3N2C)c1` yielded an inhibition of -9.58%. In the case of `COc1ccc(C(=O)/C=C2\Sc3ccccc3N2C)cc1`, the inhibition is reported as -4.42%. Molecule `COc1ccc(CNC(=O)COC(=O)c2cncc(Br)c2)cc1` has an inhibition of -4.32%. In the case of `Cc1nc2cc(O)ccc2n1C`, the inhibition is reported as -5.57%. For `Cc1ccc(-c2cc(C(=O)Nc3cc(C)on3)c3ccccc3n2)cc1`, the inhibition was 6.46%. With `COc1ccc(CNC(=O)c2cc(-c3ccncc3)nc3c(C)cc(C)cc23)cc1OC` the inhibition was 6.31%. `Cc1cc(NC(=O)c2cc(-c3cccnc3)nc3c(C)c(C)ccc23)no1` gave an inhibition of 13.3%. Work on `COc1cccc(NC(=O)c2cc(-c3cccnc3)nc3c(Cl)cccc23)c1` yielded an inhibition of -0.99%. `COc1ccc(N(C(C)C(=O)Nc2cccnc2)S(C)(=O)=O)cc1` (stereo not drawn) showed an inhibition of -6.21%. `Cc1cc(C)c2nc(N3CCC(C(=O)N4CCN(C(=O)c5ccco5)CC4)CC3)sc2c1` showed an inhibition of -2.47%. For `O=C(NCc1cccc(Cl)c1)c1cc(COc2ccc3ncccc3c2)on1`, the inhibition was 58.2%. `COc1ccc(-n2nnc3c(=O)n(Cc4cccc(C)c4)cnc32)cc1` showed an inhibition of -11.3%. For `CCSc1nnc(-c2ccc(Cl)cc2Cl)o1`, the inhibition was 4.11%. In the case of `CCOC(=O)CSc1ncc(-c2ccccc2)cn1`, the inhibition is reported as 15%. `CCOC(=O)C(C)Sc1ncc(-c2ccccc2)cn1` (stereo not drawn) showed an inhibition of -6.07%. `CCOC(=O)CSc1nnc(-c2cccc(Cl)c2)n1CC` showed an inhibition of -1.18%. `CC(C)OC(=O)CSc1nnc(-c2ccc(Cl)cc2Cl)n1N` showed an inhibition of -12.6%. With `CCCOC(=O)CSc1nnc(-c2ccccc2Cl)o1` the inhibition was 42.3%. Molecule `CCOC(=O)C(C)Sc1ncc(OC)c(Sc2ccc(Cl)cc2)n1` (stereo not drawn) has an inhibition of 7.19%. In the case of `COc1ccccc1-c1nnc(SCC(=O)OC(C)C)o1`, the inhibition is reported as 58.4%. `O=C(CN1C(=O)c2cccc3cccc1c23)Nc1ccc(S(=O)(=O)Nc2nccs2)cc1` showed an inhibition of -0.34%. For `COC(=O)c1ccc(/C=N/OCC(=O)NC2CCCC(C)C2C)cc1` (stereo not drawn), the inhibition was 10.8%. Work on `O=C(CSc1nc(-c2ccccc2)cs1)NCc1ccco1` yielded an inhibition of 3.71%. Molecule `COc1ccc(CC(=O)NC(C)(C)CC(C)=O)cc1OC` has an inhibition of 6.3%. For `CSc1ccc(-c2nnn(Cc3ccc(C)cc3)n2)cc1`, the inhibition was -7.23%. For `C=CCSc1nc(-c2ccc(OC)cc2)c(C#N)c(=O)n1CC=C`, the inhibition was 15.4%. Molecule `COc1ccc(/C=C/C(=O)NCC(=O)n2nc(C)cc2C)cc1` has an inhibition of -7.73%. With `COc1ccc2[nH]c(=O)c(CN(C)C(=O)C3CCCCC3)cc2c1` the inhibition was 4.58%. In the case of `O=C1NC(=O)C2C1C(c1cccs1)NN2Cc1ccccc1` (stereo not drawn), the inhibition is reported as 3.37%. `Cc1nn(CCC#N)c(NC(=O)c2ccc(Cl)cc2)c1P(=O)(Nc1ccc([N+](=O)[O-])cc1)N1CCOCC1` (stereo not drawn) gave an inhibition of -25.7%. In the case of `COc1ccc(-c2c(=O)n(OCc3ccccc3[N+](=O)[O-])c3ccccc3[n+]2[O-])c(OC)c1`, the inhibition is reported as 2.69%. In the case of `CCCNCc1cc(OC)c(OCc2ccccc2)cc1Br`, the inhibition is reported as 6.93%. `Cc1cc(N2CCN(Cc3ccccc3)CC2)n2nc(C)c(-c3ccccc3)c2n1` showed an inhibition of -3.83%. With `CCN1CCN(c2cc(C(C)C)nc3c(-c4ccccc4)c(C)nn23)CC1` the inhibition was 11.2%. In the case of `Cc1nn2c(N3CCN(C4CCCC4)CC3)cc(C(C)(C)C)nc2c1-c1ccccc1`, the inhibition is reported as 8.34%. With `Cc1nn2c(N3CCN(C(=O)c4ccco4)CC3)cc(C(C)(C)C)nc2c1-c1ccccc1` the inhibition was 32.7%. In the case of `O=C(CCc1ccccc1)NC1CCSC1=O` (stereo not drawn), the inhibition is reported as -9.93%. With `CCCCN1C(N)=NC[C@@H]1Cc1ccc(O)cc1` the inhibition was -2.68%. `NC1=NC[C@@H](Cc2ccc(O)cc2)N1CC1CCCCC1` gave an inhibition of -0.61%. Molecule `FC(F)(F)c1cc(CCN2C(=S)NC[C@@H]2CC2CCCCC2)cc(C(F)(F)F)c1` has an inhibition of -1.6%. With `NC1=NC[C@@H](Cc2ccc(O)cc2)N1CCc1cc(C(F)(F)F)cc(C(F)(F)F)c1` the inhibition was 11.5%. In the case of `NC1=NC[C@H](Cc2ccc(O)cc2)N1CC1CCCCC1`, the inhibition is reported as -3.49%. `NC1=NC[C@H](c2ccccc2)N1CCCCC1CCCCC1` gave an inhibition of 52.1%. `NC1=NC[C@@H](Cc2ccc(O)cc2)N1CCC12CC3CC(CC(C3)C1)C2` showed an inhibition of 20.2%. With `NC1=NC[C@H](Cc2ccccc2)N1CC1CCCCC1` the inhibition was -8.5%. In the case of `COC(=O)c1ccc(COc2ccccc2/C=C(\C#N)C(=O)NC(C)C)cc1`, the inhibition is reported as 4.92%. `COc1ccc(-n2c(O)c(C(C)=NCc3ccco3)c(=O)[nH]c2=O)cc1` gave an inhibition of 2.3%. Molecule `CCOC(=O)C1=C(CSc2nc(-c3ccccc3)ccc2C#N)OC(N)=C(C#N)C1c1ccccc1` (stereo not drawn) has an inhibition of -11.5%. Work on `CCn1c(CCc2nc3ccccc3[nH]2)n[nH]c1=S` yielded an inhibition of -3.65%. In the case of `Cc1cccc(Cl)c1NC(=O)N1CCN(c2ccnc3cc(Cl)ccc23)CC1`, the inhibition is reported as 0.44%. `Cc1ccc(F)cc1NC(=O)N1CCN(c2ccnc3cc(Cl)ccc23)CC1` showed an inhibition of 25.6%. For `CC(=O)N1CCN(c2ccnc3cc(Cl)ccc23)CC1`, the inhibition was -0.19%. `COc1ccccc1NC(=O)N1CCN(c2ccnc3cc(Cl)ccc23)CC1` showed an inhibition of 9.81%. `O=C(N/N=C/c1ccc2c(c1)OCO2)c1cc(-c2ccccc2)nc2ccccc12` gave an inhibition of 9.28%. In the case of `CC1CCCCC1NC(=O)COc1ccc(-n2cnnn2)cc1` (stereo not drawn), the inhibition is reported as 3.54%. Work on `COc1ccc(/C=N/NC(=O)Cn2cnc3c2c(=O)n(C)c(=O)n3C)cc1` yielded an inhibition of 0.48%.
